PubChem BioAssay (EPA / NIEHS)
Results filed as inconclusive are left out. The source made the active and inactive calls. Rule for the calls, unless noted: active = hit-call score of the fitted dose curve at least 0.9, where 1 is the maximum; inconclusive = response in the unintended direction; inactive = score below 0.9.

Assays:
[1] = biological target: human Thyroid hormone Receptor alpha (TRa), THRA (gene 7067) (UniProt P10827); assay: ATG_hTRa_XSP2: Attagene TRANS-FACTORIAL Multi-Species (XSP2) HepG2 Assay for human Thyroid hormone Receptor alpha (TRa) (AID 2283838)
Chain of human Thyroid hormone Receptor alpha (TRa), THRA (gene 7067) (P10827 whole entry, looked up, the tested form may be a part): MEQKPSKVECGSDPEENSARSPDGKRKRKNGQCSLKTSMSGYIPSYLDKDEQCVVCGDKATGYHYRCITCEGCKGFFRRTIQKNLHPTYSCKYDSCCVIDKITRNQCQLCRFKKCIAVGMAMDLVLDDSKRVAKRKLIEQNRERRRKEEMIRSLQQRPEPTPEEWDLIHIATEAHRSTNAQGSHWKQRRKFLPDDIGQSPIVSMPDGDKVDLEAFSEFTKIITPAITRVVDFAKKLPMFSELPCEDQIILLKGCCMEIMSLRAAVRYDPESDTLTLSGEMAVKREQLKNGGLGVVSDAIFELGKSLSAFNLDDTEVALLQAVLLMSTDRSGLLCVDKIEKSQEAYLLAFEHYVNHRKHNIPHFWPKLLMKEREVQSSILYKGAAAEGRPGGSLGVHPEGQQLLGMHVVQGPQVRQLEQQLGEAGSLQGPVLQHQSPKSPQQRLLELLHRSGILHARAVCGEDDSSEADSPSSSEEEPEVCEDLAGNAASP
Summary of the method: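 Reporter transcripts were read by RT-PCR with fluorescent primer extension, HpaI digestion and capillary electrophoresis. These came from HepG2 cells carrying multiplexed TRa-Gal4 TRANS constructs, harvested 24 hours after dosing. The medium also held 6-alpha-fluorotestosterone (3 nM) and norgestrel (1.5 nM), and increases were fitted against DMSO.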

[2] = biological target: frog Thyroid hormone Receptor alpha (TRa), thra-a (gene 397942) (UniProt P15204); assay: ATG_frTRa_XSP2: Attagene TRANS-FACTORIAL Multi-Species (XSP2) HepG2 Assay for frog Thyroid hormone Receptor alpha (TRa) (AID 2283839)
Chain of frog Thyroid hormone Receptor alpha (TRa), thra-a (gene 397942) (P15204 whole entry, looked up, the tested form may be a part): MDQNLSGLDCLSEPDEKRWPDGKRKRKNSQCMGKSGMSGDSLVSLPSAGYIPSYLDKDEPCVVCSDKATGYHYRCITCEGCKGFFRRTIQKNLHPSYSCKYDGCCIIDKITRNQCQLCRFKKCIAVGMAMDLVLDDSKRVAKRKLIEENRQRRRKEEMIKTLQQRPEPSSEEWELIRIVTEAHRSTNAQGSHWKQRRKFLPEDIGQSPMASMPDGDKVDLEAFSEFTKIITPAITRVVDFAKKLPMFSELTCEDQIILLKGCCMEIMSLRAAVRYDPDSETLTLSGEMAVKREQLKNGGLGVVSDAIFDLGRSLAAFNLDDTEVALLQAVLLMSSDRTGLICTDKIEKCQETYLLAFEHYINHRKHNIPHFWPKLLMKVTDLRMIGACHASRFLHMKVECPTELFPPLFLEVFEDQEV
Summary of the method: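 Frog thyroid receptor alpha was tested as an exogenous NR-Gal4 fusion in transiently transfected HepG2 cells. After 24 h chemical treatment, reporter mRNA induction was quantified by RT-PCR and capillary electrophoresis, with gain-of-signal analysed relative to DMSO.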

[3] = biological target: human Thyroid hormone Receptor beta (TRb), THRB (gene 7068) (UniProt P10828); assay: ATG_hTRb_XSP2: Attagene TRANS-FACTORIAL Multi-Species (XSP2) HepG2 Assay for human Thyroid hormone Receptor beta (TRb) (AID 2283840);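 note: actives raise reporter mRNA so potency reflects agonist-like gain of signal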
Chain of human Thyroid hormone Receptor beta (TRb), THRB (gene 7068) (P10828 whole entry, looked up, the tested form may be a part): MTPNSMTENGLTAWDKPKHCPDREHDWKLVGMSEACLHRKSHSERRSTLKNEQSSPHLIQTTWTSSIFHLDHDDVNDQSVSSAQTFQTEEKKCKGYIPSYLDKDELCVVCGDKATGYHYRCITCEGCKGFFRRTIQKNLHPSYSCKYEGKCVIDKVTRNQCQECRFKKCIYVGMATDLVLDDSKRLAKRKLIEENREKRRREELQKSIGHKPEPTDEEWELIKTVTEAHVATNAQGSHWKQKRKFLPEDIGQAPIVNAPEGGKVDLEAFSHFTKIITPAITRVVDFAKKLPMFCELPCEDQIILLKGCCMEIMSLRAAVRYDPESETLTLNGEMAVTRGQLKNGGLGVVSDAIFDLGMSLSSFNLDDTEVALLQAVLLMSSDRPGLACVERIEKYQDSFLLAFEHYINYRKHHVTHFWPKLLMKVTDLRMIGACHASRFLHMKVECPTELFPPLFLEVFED
Summary of the method: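 In this cell-based multiplex, HepG2 liver cells carrying transfected GAL4-UAS reporter constructs are exposed to chemical for 24 hours, then reporter transcripts are measured by RT-PCR with capillary electrophoresis, scored as gain of signal against DMSO.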

PGR (gene 5241) = PGR (gene 5241) (UniProt P06401); assay: TOX21_PR_BLA_Followup_Antagonist_ratio: Tox21 HEK293 Progesterone Receptor (PR) Antagonism Beta-lactamase Follow-Up Assay, Ratio (AID 2283934);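 note: PR-UAS-bla HEK293T cells stimulated with 1 nM R5020 agonist for 16 hr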
Chain of PGR (gene 5241) (P06401 whole entry, looked up): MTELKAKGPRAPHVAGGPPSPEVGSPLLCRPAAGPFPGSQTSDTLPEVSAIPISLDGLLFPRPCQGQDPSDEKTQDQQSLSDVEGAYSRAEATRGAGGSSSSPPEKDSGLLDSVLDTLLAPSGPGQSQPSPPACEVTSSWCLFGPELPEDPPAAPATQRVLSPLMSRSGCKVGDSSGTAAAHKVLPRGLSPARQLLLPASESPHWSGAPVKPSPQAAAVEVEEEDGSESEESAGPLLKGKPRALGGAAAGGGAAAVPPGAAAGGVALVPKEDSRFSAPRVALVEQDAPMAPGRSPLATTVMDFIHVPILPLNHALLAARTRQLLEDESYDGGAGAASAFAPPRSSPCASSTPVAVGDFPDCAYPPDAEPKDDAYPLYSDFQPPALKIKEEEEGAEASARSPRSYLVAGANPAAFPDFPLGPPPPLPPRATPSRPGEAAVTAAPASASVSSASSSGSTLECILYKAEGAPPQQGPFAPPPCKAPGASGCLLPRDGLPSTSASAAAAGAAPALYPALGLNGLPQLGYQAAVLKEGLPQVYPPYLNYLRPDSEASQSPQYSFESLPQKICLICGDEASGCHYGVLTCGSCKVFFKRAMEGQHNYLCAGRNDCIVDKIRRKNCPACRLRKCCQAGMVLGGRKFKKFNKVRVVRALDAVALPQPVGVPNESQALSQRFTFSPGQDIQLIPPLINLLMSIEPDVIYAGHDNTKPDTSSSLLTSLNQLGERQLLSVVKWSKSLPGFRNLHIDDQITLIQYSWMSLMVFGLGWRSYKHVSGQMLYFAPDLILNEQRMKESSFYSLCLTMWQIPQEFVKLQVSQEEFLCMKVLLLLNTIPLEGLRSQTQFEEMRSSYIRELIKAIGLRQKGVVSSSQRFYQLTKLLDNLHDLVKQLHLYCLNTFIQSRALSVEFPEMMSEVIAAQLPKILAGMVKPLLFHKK
Summary of the method: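 Readout is the blue/green (ch2/ch1) substrate cleavage ratio after 2 hours at room temperature, following 16 hr co-treatment of PR-bla HEK293T cells with compound and 1nM promegestone. Multiplexed CellTiter-Glo viability flags cytotoxicity; DMSO baseline.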

[4] = TOX21_PR_BLA_Followup_Agonist_viability: Viability Assessment in the Tox21 HEK293 Progesterone Receptor (PR) Agonism Beta-lactamase Follow-Up Assay (AID 2283935);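 note: signal loss means lower viability so actives are cytotoxic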
Summary of the method: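 Run multiplexed with the beta-lactamase FRET read, this endpoint measures ATP by CellTiter-Glo luminescence (30 min, room temperature). PR-UAS-bla HEK293T cells received compound 6 hr after plating and were then incubated 16 hr at 37C in 2% stripped serum.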

[5] = test system: Sodium/Iodide Symporter (NIS), SLC5A5 (gene 6528); assay: CPHEA_Stoker_NIS_Inhibition_RAIU: CPHEA's Radioactive Iodide Uptake (RAIU) Assay for Sodium/Iodide Symporter (NIS) Inhibition, Stoker and Laws Labs (AID 2283841)
Summary of the method: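 HEK293T cells stably expressing human NIS (hNIS-HEK293T-EPA) were exposed to test chemicals at 0.001–100uM (0.5% final DMSO) with 125I at a final 329pM in HBSS/10mM HEPES pH 7.4. After 2 hours at room temperature and ice-cold washes, intracellular 125I was counted as CPM and normalized to DMSO wells.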

[6] = CPHEA_Stoker_NIS_Cytotoxicity: Cytotoxicity Assessment for CPHEA's Radioactive Iodide Uptake (RAIU) Assay for Sodium/Iodide Symporter (NIS) Inhibition, Stoker and Laws Labs (AID 2283897);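 for AC50: active means loss of ATP signal versus DMSO meaning cytotoxicity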
Summary of the method: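 hNIS-HEK293T-EPA human kidney cells were exposed for 2 hours at room temperature to test chemicals (0.001–100uM, 0.5% final DMSO) in HEPES-buffered HBSS, pH 7.4. Viability was read as ATP content by luciferase bioluminescence, loss of signal versus DMSO.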

[7] = CEETOX_H295R_11DCORT_noMTC: CeeTox H295R High-throughput Steroidogenesis Assay for 11-Deoxycortisol (11DCORT), maximum tolerated concentration (MTC) filtered results only (AID 2283911; active = hit-call score of the fitted dose curve at least 0.9, where 1 is the maximum; inactive = score below 0.9); details: actives raise or lower the signal
Summary of the method: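 Readout is 11-deoxycortisol in culture medium by reverse-phase HPLC with MS/MS, after 48 h chemical treatment of forskolin-primed H295R cells. Values are relative to DMSO and unfiltered for cytotoxicity.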

[8] = CEETOX_H295R_OHPREG_noMTC: CeeTox H295R High-throughput Steroidogenesis Assay for OH-Pregnenolone (OHPREG), maximum tolerated concentration (MTC) filtered results only (AID 2283912; active = hit-call score of the fitted dose curve at least 0.9, where 1 is the maximum; inactive = score below 0.9); details: actives raise or lower the signal
Summary of the method: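 Medium 17alpha-hydroxypregnenolone quantified by reverse-phase HPLC-MS/MS after 48 h chemical exposure of forskolin-prestimulated (10 uM, 48 h) H295R, 0.1% DMSO final. Fitting bidirectional relative to DMSO; no maximum-tolerated-concentration filtering applied.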

[9] = CEETOX_H295R_OHPROG_noMTC: CeeTox H295R High-throughput Steroidogenesis Assay for OH-Progesterone (OHPROG), maximum tolerated concentration (MTC) filtered results only (AID 2283914; active = hit-call score of the fitted dose curve at least 0.9, where 1 is the maximum; inactive = score below 0.9); details: actives raise or lower the signal
Summary of the method: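 After 48 h forskolin (10 uM) prestimulation, H295R adrenal cells received test chemical in 0.1% DMSO for 48 h. Medium 17alpha-hydroxyprogesterone was MTBE-extracted and measured by HPLC-MS/MS; gain or loss relative to DMSO, no MTT-based MTC filtering.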

[10] = CEETOX_H295R_CORTISOL_noMTC: CeeTox H295R High-throughput Steroidogenesis Assay for Cortisol, maximum tolerated concentration (MTC) filtered results only (AID 2283916; active = hit-call score of the fitted dose curve at least 0.9, where 1 is the maximum; inactive = score below 0.9); details: actives raise or lower the signal
Summary of the method: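 Cortisol secretion measured by LC-MS/MS after 48 h chemical treatment (final 0.1% DMSO) of forskolin-primed (10 uM, 48 h) H295R cells; gain or loss fitted relative to DMSO, without maximum-tolerated-concentration filtering.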

[11] = CEETOX_H295R_CORTIC_noMTC: CeeTox H295R High-throughput Steroidogenesis Assay for Corticosterone (CORTIC), maximum tolerated concentration (MTC) filtered results only (AID 2283917; active = hit-call score of the fitted dose curve at least 0.9, where 1 is the maximum; inactive = score below 0.9); details: actives raise or lower the signal
Summary of the method: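 Human adrenal H295R cells were prestimulated 48 h with 10 uM forskolin, then exposed 48 h to chemical in 0.1% DMSO. Medium corticosterone was MTBE-extracted and quantified by HPLC-MS/MS; bidirectional fits versus DMSO, concentrations not MTC-filtered.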

[12] = CEETOX_H295R_DOC_noMTC: CeeTox H295R High-throughput Steroidogenesis Assay for DOC, maximum tolerated concentration (MTC) filtered results only (AID 2283918; active = hit-call score of the fitted dose curve at least 0.9, where 1 is the maximum; inactive = score below 0.9); details: actives raise or lower the signal
Summary of the method: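 11-Deoxycorticosterone secreted by human adrenal H295R cells quantified by HPLC-MS/MS after 48 h chemical exposure (0.1% DMSO), following 48 h 10 uM forskolin prestimulation. Concentrations not filtered by MTT-derived MTC; bidirectional fitting.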

[13] = CEETOX_H295R_ESTRADIOL_noMTC: CeeTox H295R High-throughput Steroidogenesis Assay for Estradiol, maximum tolerated concentration (MTC) filtered results only (AID 2283919; active = hit-call score of the fitted dose curve at least 0.9, where 1 is the maximum; inactive = score below 0.9); details: actives raise or lower the signal
Summary of the method: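 Readout: dansyl-derivatized estradiol quantified by LC-MS/MS in medium from H295R cells dosed 48 h (0.1% DMSO) following 48 h forskolin (10 uM) prestimulation. Gain or loss of signal fitted against DMSO; no MTC filtering applied.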

[14] = CEETOX_H295R_PROG_noMTC: CeeTox H295R High-throughput Steroidogenesis Assay for Progesterone (PROG), maximum tolerated concentration (MTC) filtered results only (AID 2283920; active = hit-call score of the fitted dose curve at least 0.9, where 1 is the maximum; inactive = score below 0.9); details: actives raise or lower the signal
Summary of the method: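 Progesterone secreted into medium was measured by HPLC-MS/MS after MTBE extraction, following 48 h chemical exposure (0.1% DMSO) of forskolin-prestimulated (10 uM, 48 h) H295R adrenal cells. Gain or loss fitted against DMSO; no MTC filtering.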

[15] = CEETOX_H295R_ESTRONE_noMTC: CeeTox H295R High-throughput Steroidogenesis Assay for Estrone, maximum tolerated concentration (MTC) filtered results only (AID 2283921; active = hit-call score of the fitted dose curve at least 0.9, where 1 is the maximum; inactive = score below 0.9); details: actives raise or lower the signal
Summary of the method: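 Estrone in spent medium, quantified by tandem MS following dansyl chloride derivatization, after 48 h chemical exposure (0.1% DMSO) of forskolin-prestimulated (10 uM, 48 h) H295R cells; concentrations not MTC-filtered, bidirectional fit against DMSO.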

[16] = CEETOX_H295R_ANDR_noMTC: CeeTox H295R High-throughput Steroidogenesis Assay for Androstenedione (ANDR), maximum tolerated concentration (MTC) filtered results only (AID 2283915; active = hit-call score of the fitted dose curve at least 0.9, where 1 is the maximum; inactive = score below 0.9); details: actives raise or lower the signal
Summary of the method: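 Androstenedione secreted into medium was measured by LC-MS/MS after MTBE extraction. Human adrenal H295R cells received 10 uM forskolin for 48 h before 48 h chemical exposure (0.1% DMSO). Gain or loss fitted against DMSO, including concentrations above the MTT-derived MTC.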

[17] = CEETOX_H295R_TESTO_noMTC: CeeTox H295R High-throughput Steroidogenesis Assay for Testosterone (TESTO), maximum tolerated concentration (MTC) filtered results only (AID 2283924; active = hit-call score of the fitted dose curve at least 0.9, where 1 is the maximum; inactive = score below 0.9); details: actives raise or lower the signal
Summary of the method: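 Medium testosterone, measured by HPLC-MS/MS after liquid-liquid extraction, was fitted in both directions relative to DMSO without MTC filtering. Adrenal H295R cells received 48 h chemical exposure (0.1% DMSO final) after 48 h forskolin (10 uM) prestimulation; viability by MTT.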

Measured: AC50

C[C@]12CCC(=O)C[C@@H]1CC[C@@H]1[C@@H]2CC[C@]2(C)[C@@H](O)CC[C@@H]12
inactive: [1] | [2] | PGR (gene 5241) | [4]
active: [3] 0.421 µM

COP(=O)(OC)O/C(=C\Cl)c1cc(Cl)c(Cl)cc1Cl
inactive: [2] | [3] | [5] | [6]

Cn1sc(Cl)cc1=O
inactive: [5] | [6] | [7] | [8] | [9] | [10] | [11] | [12] | [13] | [14] | [15]

COP(=S)(OC)Oc1ccc(Sc2ccc(OP(=S)(OC)OC)cc2)cc1
inactive: [5] | [6]

CC(=O)[O][Hg][c]1ccccc1
active: [5] 50 µM | [6] 9.92 µM

c1cc[c]([Hg][c]2ccccc2)cc1
inactive: [5] | [6] | [13] | [15]
active: [7] 53.6 µM | [8] 27.1 µM | [9] 32 µM | [16] 50 µM | [10] 36.9 µM | [11] 76.1 µM | [12] 2.26 µM | [14] 21.9 µM | [17] 67.9 µM

CCN1CCC2(CC1)COc1cc3c(cc12)N(C(=O)c1ccc(-c2ccc(-c4nnc(C)o4)cc2C)cc1)CC3
active: [5] 72.8 µM | [6] 8.43 µM

Clc1ccc(COC(Cn2ccnc2)c2ccc(Cl)cc2Cl)cc1 (stereo not drawn)
active: [5] 11.7 µM | [6] 72.6 µM

CCC1(c2ccc(N)cc2)CCC(=O)NC1=O (stereo not drawn)
inactive: [7] | [8] | [9] | [16] | [10] | [11] | [12] | [14] | [17]

CCC(C)(C)c1ccc(O)c(C(C)(C)CC)c1
active: [6] 9.92 µM
inactive: [5]

O=C1C(Cl)=C(Cl)C(=O)c2ccccc21
active: [5] 9.92 µM | [6] 50 µM

CCCCCCCCSC(=O)Oc1cc(Cl)nnc1-c1ccccc1
inactive: [5] | [6]

CCOP(=S)(OCC)Oc1nc(Cl)c(Cl)cc1Cl
inactive: [5] | [6]

O=C(NCO)NCO
inactive: [5] | [6]

O=[N+]([O-])c1ccc(O)c([N+](=O)[O-])c1
inactive: [5] | [6]

O=C(OC1CCCCC1)c1ccccc1C(=O)OC1CCCCC1
inactive: [5] | [6] | [10] | [11] | [14]
active: [7] 2.24 µM | [8] 2.11 µM | [9] 0.549 µM | [12] 13.5 µM

O=C(O)C(F)(F)C(F)(F)C(F)(F)C(F)(F)C(F)(F)C(F)(F)F
inactive: [5] | [6]

Nc1ccc(-c2ccc(N)c(Cl)c2)cc1Cl
inactive: [4]
active: PGR (gene 5241) 5.01 µM

CC(C)(c1ccccc1)c1ccc(O)c(C(C)(C)c2ccccc2)c1
inactive: [5] | [6]

Fc1ccc(C2(Cn3cncn3)OC2c2ccccc2Cl)cc1 (stereo not drawn)
inactive: [5] | [6]

C=C(C)C(=O)[O][Sn]([CH2]CCC)([CH2]CCC)[CH2]CCC
active: [5] 5.24 µM | [6] 1.25 µM

O=C/C=C/c1ccccc1
inactive: [5] | [6]

CCC[CH2][Sn]([CH2]CCC)([CH2]CCC)[O]C(=O)c1ccccc1
active: [5] 1.4 µM | [6] 9.05 µM

NNC(=S)NN
inactive: [5] | [6]

ClC(Cl)=C(Cl)C(Cl)=C(Cl)Cl
inactive: [7] | [8] | [9] | [10] | [11] | [12] | [14]

O=C(Nc1ccc2[nH]ccc2c1)c1cc2cc(F)ccc2n1Cc1cccc(F)c1
inactive: [5] | [6]

CCOP(=S)(OCC)SCSP(=S)(OCC)OCC
inactive: [5] | [6]
